Experimental data: PubChem BioAssay (NCI)
Several values for one entry are separate records, joined by “and”; a condition that tells them apart may be missing. Equal entries are not always repeated. This is part of a sample that, as a whole, favours compounds with a hit. Of some 83,000 tested, about 20% had one in any assay.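 48-hour exposure, single concentration, 96-well plates; percent growth endpoint where 0 means no net growth. Active: below 10.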 Activity calls are given as the source filed them.

What follows are compounds tested on MCF7 breast (assay: NCI-60 one-dose screen, 48 h (100 = growth as untreated, 0 = no growth, -100 = all killed)). Details: 10 µM unless noted.

Row | Structure (SMILES) | growth
1 | C=c1c2ccccc2oc2nc3[nH]c(N)c(C#N)c(N)c3c(=N)c12 | 25.6% [100 µM] (inactive) and 0.562% [100 µM] (active)
2 | CC1(C=O)CCC23COC4(CCC5C6(C)CCC(OC7OCC(OC8OC(CO)C(O)C(OC9OC(CO)C(O)C(O)C9O)C8OC8OCC(O)C(O)C8O)C(O)C7OC7OC(CO)C(O)C(O)C7O)C(C)(C)C6CCC5(C)C4(C)CC2O)C3C1 (centres undefined) | -68.6% [100 µM] (active) and -39.6% [100 µM] (active)
3 | N=C1C(=N)c2ccccc2-c2ccccc21 | 30.7% [100 µM] (inactive) and 0.817% [100 µM] (active)
4 | Cc1ccc(/C=N/Nc2cc(C)c3cccc(C)c3n2)s1 | -73.1% [100 µM] (active) and -100% [100 µM] (active)
5 | CC1OC(OC2C(OC3CCC4(C)C(CCC5(C)C4CC=C4C6CC(C)(C)CCC6(C(=O)O)CCC45C)C3(C)CO)OCC(O)C2O)C(O)C(O)C1O (centres undefined) | -88% [100 µM] (active) and -90.5% [100 µM] (active)
6 | Cc1cc(O)c2c(c1)C(=O)C(c1c(C)cc3c(c1O)C(=O)C1OC1C3=O)=CC2=O (centres undefined) | -64.5% [100 µM] (active) and -90% [100 µM] (active)
7 | C=C1C(=O)C2=CC1CCC(=O)C1(C)CCC(OC(C)=O)C(C)(C)C1CC2O (centres undefined) | -80.9% [100 µM] (active) and -63.1% [100 µM] (active)
8 | COc1ccc2nc3c4c(nccc4c2c1)-c1ncccc1C3=O | -82% [50 µM] (active) and -100% [50 µM] (active)
9 | COc1c(/C=C/C=O)cc2c(c1OC)OCO2 | -30% [100 µM] (active) and -83.3% [100 µM] (active)
10 | COc1ccc(OC)c(Cc2cnc3nc(N)nc(N)c3c2C)c1 | 3.33% [100 µM] (active) and -100% [100 µM] (active)
11 | CC1=C(C2=C(C)C(=O)C(=O)c3cc(C)ccc32)c2ccc(C)cc2C(=O)C1=O | -55.4% [100 µM] (active) and -100% [100 µM] (active)
12 | CN1CCc2cc3c(c4c2C1C(O)c1ccccc1-4)OCO3 (centres undefined) | -24.6% [100 µM] (active) and -58.3% [100 µM] (active)
13 | Cc1c2c(c(C)c3c[n+](C)ccc13)Oc1ccccc1O2 | -33.4% [100 µM] (active) and -100% [100 µM] (active)
14 | CC(C)(C)N/N=C(/Cc1nc2c3c(ccc2[nH]c1=O)C(=O)c1ccccc1C3=O)C(=O)NC1=C(Cl)C(=O)c2ccccc2C1=O | 6.76% [100 µM] (active) and -75.9% [100 µM] (active)
15 | C=C(C)C1CC2(C)C(C)CC(O)CC2C(OC(=O)C=C(C)C)C1O (centres undefined) | 5.38% [100 µM] (active) and 25.4% [100 µM] (inactive)
16 | CC1=CC[C@@H]2[C@@H](CC[C@@]2(C)O)C(C)(C)[C@H]1CC[C@@H]1[C@@]2(C)CCC(=O)C(C)(C)O[C@@H]2CC[C@]1(C)O | -36.8% [100 µM] (active) and -100% [100 µM] (active)
17 | COc1ccc(Nc2nc3ccc(C(F)(F)F)cc3nc2C(=O)O)cc1 | -31.5% [100 µM] (active) and -100% [100 µM] (active)
18 | Cn1c(COC(=O)NC2CCCCC2)c(COC(=O)NC2CCCCC2)c2ccc3cc(Cl)c(Cl)cc3c21 | -78.6% [100 µM] (active)
19 | C=C1C(=O)OC2CC3(C)CCCC(C)C3=CC12 (centres undefined) | -91.8% [100 µM] (active) and -84.5% [100 µM] (active)
20 | CC1=C(Cl)C[C@@H](/C(C)=C\Cl)O[C@@]1(O)C(Br)Br | 19.3% [100 µM] (inactive) and -76.7% [100 µM] (active)
21 | COc1ccc2c(c1)C(OC)C1c3c(cc4c(c3-2)OCO4)CCN1C (centres undefined) | -76.9% [100 µM] (active) and -70% [100 µM] (active)
22 | C=C1C(=O)OC2CC1C(OC(=O)/C=C/c1ccccc1)C/C(C)=C/CC/C(C)=C/CCC2(C)O (centres undefined) | -76% [100 µM] (active) and -30% [100 µM] (active)
23 | O=C(O)CCCOc1cc(-c2ccccc2F)nc2cc3c(cc12)OCO3 | 9.31% [100 µM] (active) and -50% [100 µM] (active)
24 | CCOc1cc2c(cc1O)/C(=N\OC)C[C@@H]1[C@@H]2CC[C@]2(C)[C@@H](O)CC[C@@H]12 | 0.562% [100 µM] (active) and -100% [100 µM] (active)
